# Reference: the supplement of paper PMC9446081
# ± gives the standard deviation of the averaged measurements.
# Key:
# Experiment in all cases: relative enzymatic activity vs untreated control (fraction); higher = less inhibition
# Conditions in all cases: 100 µM; incubation time: 2 h at 37 C
# DNA gyrase = system: DNA gyrase
# Description: (§1)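 In vitro enzymatic inhibition assays (ProFoldin kits) for 12 purified essential E. coli enzymes or complexes, each treated with 218 active antibacterial compounds at 100 µM for 2 h at 37°C. Read-outs were fluorescence or absorbance (phosphate detection, dye binding), converted to activity via standard curves and expressed relative to untreated DMSO controls.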
# DNA helicase = DNA helicase (UniProt P0ACB1)
# Description: as §1
# DNA ligase = DNA ligase (UniProt B1XA82)
# Description: as §1
# DNA polymerase = DNA polymerase (UniProt P10443)
# Description: as §1
# DNA primase = DNA primase (UniProt P0ABS7)
# Description: as §1
# GlmU = GlmU (UniProt A7ZTU1)
# Description: as §1
# Guanlyate kinase = Guanlyate kinase (UniProt Q0TBG1)
# Description: as §1
# MurA = MurA (UniProt Q3YX52)
# Description: as §1
# MurD = target: T1, MurD (UniProt P14900)
# T1 sequence (whole entry): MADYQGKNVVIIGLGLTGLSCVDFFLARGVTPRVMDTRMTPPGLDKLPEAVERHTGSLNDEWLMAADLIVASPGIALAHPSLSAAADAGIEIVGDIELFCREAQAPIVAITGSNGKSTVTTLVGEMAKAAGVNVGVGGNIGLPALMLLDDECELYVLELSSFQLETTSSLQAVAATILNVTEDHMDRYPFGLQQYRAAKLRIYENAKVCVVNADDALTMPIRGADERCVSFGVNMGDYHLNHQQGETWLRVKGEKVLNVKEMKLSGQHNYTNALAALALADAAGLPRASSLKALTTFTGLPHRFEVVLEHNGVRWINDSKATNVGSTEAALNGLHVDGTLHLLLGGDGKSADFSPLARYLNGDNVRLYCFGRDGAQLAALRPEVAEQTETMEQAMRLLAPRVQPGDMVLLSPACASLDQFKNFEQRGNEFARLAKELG
# Description: as §1
# MurF = target: T2, MurF (UniProt P11880)
# T2 sequence (whole entry): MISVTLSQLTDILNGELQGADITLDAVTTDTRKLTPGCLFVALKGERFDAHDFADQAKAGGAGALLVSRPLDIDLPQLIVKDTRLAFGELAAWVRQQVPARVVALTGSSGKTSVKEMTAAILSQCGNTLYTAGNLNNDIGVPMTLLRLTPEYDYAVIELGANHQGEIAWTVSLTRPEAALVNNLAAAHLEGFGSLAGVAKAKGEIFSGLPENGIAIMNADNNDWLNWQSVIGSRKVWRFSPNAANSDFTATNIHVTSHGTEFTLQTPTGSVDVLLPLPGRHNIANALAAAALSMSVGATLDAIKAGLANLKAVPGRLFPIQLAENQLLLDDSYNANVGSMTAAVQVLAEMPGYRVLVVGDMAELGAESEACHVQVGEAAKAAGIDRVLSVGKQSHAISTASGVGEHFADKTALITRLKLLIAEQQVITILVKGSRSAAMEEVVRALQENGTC
# Description: as §1
# RNA polymerase = system: RNA polymerase
# Description: as §1
# MurC = MurC (UniProt C4ZRI6)
# Description: as §1
# Sequence of DNA polymerase (P10443 whole entry): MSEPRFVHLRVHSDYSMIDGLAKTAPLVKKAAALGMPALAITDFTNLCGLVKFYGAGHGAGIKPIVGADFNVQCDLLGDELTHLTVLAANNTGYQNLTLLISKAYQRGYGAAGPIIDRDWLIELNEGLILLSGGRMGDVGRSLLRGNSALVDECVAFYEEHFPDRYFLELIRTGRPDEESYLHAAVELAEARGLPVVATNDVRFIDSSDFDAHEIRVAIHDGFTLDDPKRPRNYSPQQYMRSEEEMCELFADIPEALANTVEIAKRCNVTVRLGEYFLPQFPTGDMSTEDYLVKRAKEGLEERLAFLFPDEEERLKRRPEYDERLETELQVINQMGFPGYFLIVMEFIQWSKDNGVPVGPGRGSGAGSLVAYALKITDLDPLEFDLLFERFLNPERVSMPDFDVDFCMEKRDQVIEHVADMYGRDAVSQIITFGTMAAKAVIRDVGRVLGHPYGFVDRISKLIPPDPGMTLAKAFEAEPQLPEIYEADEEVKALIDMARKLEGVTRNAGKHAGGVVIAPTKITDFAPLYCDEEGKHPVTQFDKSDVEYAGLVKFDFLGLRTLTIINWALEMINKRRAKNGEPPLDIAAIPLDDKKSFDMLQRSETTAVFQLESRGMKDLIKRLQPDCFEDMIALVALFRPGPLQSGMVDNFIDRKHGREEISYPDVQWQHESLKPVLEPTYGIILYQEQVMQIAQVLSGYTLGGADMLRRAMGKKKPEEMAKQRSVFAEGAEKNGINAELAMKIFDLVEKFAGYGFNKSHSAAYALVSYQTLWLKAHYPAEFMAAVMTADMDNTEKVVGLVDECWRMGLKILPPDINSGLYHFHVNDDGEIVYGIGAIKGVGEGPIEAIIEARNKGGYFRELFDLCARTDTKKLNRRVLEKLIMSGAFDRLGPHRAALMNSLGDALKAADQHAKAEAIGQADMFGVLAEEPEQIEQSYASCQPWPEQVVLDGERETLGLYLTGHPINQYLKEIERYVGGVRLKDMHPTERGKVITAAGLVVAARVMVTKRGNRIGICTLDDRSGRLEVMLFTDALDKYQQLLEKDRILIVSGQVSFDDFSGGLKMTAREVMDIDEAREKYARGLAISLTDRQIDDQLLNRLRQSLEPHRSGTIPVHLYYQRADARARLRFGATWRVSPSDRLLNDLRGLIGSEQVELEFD
# Sequence of DNA ligase (B1XA82 whole entry): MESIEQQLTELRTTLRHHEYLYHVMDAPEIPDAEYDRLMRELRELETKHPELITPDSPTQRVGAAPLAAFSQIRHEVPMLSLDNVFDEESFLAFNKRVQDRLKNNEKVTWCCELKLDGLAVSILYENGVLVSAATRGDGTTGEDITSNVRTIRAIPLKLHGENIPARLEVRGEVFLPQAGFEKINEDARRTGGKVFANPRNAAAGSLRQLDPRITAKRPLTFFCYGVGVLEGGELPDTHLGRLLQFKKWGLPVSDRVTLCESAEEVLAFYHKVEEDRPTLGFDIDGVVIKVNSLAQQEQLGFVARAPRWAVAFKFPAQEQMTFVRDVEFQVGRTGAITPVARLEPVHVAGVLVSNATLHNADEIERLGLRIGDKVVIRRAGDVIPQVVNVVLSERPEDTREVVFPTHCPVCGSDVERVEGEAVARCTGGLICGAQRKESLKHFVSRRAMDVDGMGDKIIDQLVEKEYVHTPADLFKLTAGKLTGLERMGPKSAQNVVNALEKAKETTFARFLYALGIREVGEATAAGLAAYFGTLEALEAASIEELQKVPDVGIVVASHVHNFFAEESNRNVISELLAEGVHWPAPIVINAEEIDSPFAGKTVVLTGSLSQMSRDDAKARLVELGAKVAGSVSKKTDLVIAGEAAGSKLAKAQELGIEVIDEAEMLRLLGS
# Sequence of MurA (Q3YX52 whole entry): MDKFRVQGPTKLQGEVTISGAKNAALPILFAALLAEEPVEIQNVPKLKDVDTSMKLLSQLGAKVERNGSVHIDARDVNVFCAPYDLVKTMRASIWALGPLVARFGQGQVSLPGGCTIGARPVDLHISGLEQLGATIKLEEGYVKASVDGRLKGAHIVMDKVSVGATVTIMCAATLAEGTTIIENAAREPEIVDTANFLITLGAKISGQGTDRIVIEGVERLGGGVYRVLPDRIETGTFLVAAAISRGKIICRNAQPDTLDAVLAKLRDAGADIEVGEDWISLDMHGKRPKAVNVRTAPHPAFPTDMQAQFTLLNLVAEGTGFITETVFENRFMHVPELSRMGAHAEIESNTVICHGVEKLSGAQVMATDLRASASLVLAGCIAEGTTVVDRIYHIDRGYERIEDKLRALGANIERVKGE
# Sequence of GlmU (A7ZTU1 whole entry, looked up): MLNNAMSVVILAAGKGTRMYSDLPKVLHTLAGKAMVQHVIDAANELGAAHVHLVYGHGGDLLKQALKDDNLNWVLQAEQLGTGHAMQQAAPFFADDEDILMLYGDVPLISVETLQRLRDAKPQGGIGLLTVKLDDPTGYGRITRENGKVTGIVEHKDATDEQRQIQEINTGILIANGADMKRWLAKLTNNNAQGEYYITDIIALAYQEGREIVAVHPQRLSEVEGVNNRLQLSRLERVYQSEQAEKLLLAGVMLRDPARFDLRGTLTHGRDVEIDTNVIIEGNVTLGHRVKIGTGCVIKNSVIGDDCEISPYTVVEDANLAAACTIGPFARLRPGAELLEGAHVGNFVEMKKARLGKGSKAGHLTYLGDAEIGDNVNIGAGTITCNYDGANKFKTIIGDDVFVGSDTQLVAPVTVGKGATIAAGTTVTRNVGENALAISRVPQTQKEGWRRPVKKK
# Sequence of DNA helicase (P0ACB1 whole entry): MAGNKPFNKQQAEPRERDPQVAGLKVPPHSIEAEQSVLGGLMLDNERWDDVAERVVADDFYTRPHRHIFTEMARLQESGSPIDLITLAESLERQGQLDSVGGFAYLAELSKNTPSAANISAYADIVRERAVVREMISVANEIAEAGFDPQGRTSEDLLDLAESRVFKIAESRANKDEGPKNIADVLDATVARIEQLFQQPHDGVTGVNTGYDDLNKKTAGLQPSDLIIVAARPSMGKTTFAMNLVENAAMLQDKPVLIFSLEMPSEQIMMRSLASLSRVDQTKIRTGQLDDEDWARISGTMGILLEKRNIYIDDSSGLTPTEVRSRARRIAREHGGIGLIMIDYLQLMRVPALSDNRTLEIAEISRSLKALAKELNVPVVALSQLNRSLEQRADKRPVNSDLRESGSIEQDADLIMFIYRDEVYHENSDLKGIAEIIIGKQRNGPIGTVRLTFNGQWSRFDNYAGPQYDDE
# Sequence of Guanlyate kinase (Q0TBG1 whole entry): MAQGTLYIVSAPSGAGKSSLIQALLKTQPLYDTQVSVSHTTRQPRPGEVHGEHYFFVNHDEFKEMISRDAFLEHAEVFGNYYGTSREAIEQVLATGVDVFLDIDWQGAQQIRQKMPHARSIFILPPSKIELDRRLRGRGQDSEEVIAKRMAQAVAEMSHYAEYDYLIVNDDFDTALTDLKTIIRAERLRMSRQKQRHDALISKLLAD
# Sequence of MurC (C4ZRI6 whole entry, looked up): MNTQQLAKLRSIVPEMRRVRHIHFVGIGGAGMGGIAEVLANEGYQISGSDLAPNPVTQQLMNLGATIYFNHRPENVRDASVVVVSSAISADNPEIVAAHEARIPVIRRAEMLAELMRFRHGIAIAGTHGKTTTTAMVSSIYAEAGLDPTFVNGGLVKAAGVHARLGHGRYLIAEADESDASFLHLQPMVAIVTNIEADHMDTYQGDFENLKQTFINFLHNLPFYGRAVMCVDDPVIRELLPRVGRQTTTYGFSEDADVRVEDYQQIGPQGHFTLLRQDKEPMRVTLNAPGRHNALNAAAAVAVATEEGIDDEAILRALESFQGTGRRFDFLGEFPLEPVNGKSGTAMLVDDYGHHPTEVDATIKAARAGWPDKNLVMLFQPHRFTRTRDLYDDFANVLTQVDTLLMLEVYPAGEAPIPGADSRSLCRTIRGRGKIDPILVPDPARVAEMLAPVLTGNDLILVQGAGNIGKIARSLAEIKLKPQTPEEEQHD
# Sequence of DNA primase (P0ABS7 whole entry): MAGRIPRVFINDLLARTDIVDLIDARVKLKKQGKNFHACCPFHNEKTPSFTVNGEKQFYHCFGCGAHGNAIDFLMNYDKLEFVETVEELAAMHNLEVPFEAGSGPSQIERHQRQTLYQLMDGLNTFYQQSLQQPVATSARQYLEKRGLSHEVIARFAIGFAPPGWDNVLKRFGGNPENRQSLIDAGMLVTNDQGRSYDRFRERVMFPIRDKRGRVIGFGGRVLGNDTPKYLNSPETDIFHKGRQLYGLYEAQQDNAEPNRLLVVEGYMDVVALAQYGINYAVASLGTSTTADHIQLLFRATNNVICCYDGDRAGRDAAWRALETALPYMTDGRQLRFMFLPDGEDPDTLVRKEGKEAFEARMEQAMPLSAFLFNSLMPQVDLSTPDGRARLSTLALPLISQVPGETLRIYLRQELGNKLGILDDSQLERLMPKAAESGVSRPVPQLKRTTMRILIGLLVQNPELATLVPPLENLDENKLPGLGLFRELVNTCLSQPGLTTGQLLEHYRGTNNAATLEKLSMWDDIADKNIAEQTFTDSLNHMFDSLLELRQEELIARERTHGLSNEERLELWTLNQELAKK
Compound,relative enzymatic activity (DNA gyrase),relative enzymatic activity (DNA helicase),relative enzymatic activity (DNA ligase),relative enzymatic activity (DNA polymerase),relative enzymatic activity (DNA primase),relative enzymatic activity (GlmU),relative enzymatic activity (Guanlyate kinase),relative enzymatic activity (MurA),relative enzymatic activity (MurD),relative enzymatic activity (MurF),relative enzymatic activity (RNA polymerase),relative enzymatic activity (MurC)
CC[C@@H](C)CCCCC(=O)N[C@@H](CCN)C(=O)N[C@H](C(=O)N[C@@H](CCN)C(=O)N[C@H]1CCNC(=O)[C@H]([C@@H](C)O)NC(=O)[C@H](CCN)NC(=O)[C@H](CCN)NC(=O)[C@H](CC(C)C)NC(=O)[C@@H](Cc2ccccc2)NC(=O)[C@@H](CCN)NC1=O)[C@@H](C)O,1.66 ± 0.37,0.0939 ± 0.022,0.701 ± 0.47,0.34 ± 0.059,0.616 ± 0.13,1.11 ± 0.016,0.449 ± 0.055,0.646 ± 0.21,0.674 ± 0.44,0.991 ± 0.22,0.46 ± 0.03,
CCC(C)C1NC(=O)C(CCNCS(=O)(=O)[O-])NC(=O)C(NC(=O)C(CCNCS(=O)(=O)[O-])NC(=O)C(NC(=O)C(CCNCS(=O)(=O)[O-])NC(=O)CCCCC(C)C)C(C)O)CCNC(=O)C(C(C)O)NC(=O)C(CCNCS(=O)(=O)[O-])NC(=O)C(CCNCS(=O)(=O)[O-])NC(=O)C(C(C)CC)NC1=O.[Na+].[Na+].[Na+].[Na+].[Na+] (centres undefined),1.1 ± 0.088,0.615 ± 0.27,1.08 ± 0.17,1.32 ± 0.34,0.766 ± 0.23,0.983 ± 0.022,1 ± 0.023,0.564 ± 0.14,0.591 ± 0.39,1.03 ± 0.3,0.919 ± 0.029,1.05 ± 0.03
C[C@H]1c2cccc(O)c2C(=O)C2=C(O)[C@]3(O)C(=O)[C@@H](C(N)=O)C(=O)[C@@H](N(C)C)[C@@H]3[C@@H](O)[C@@H]21,0.782 ± 0.34,0.508 ± 0.05,0.954 ± 0.14,1.17 ± 0.29,0.8317 ± 0.0057,0.934 ± 0.018,0.958 ± 0.081,0.673 ± 0.19,0.601 ± 0.41,0.937 ± 0.26,0.882 ± 0.078,0.97 ± 0.064
CC1c2cccc(O)c2C(=O)C2=C(O)C3(O)C(=O)C(C(N)=O)=C(O)C(N(C)C)C3C(O)C21.Cl (centres undefined),0.996 ± 0.098,0.728 ± 0.41,1.05 ± 0.12,1.34 ± 0.32,0.734 ± 0.2,0.971 ± 0.048,1.12 ± 0.046,0.431 ± 0.093,0.572 ± 0.37,0.943 ± 0.17,0.9639 ± 0.0043,1.02 ± 0.027
COc1ccc(Cc2cnc(N)nc2N)cc1OC,0.752 ± 0.41,0.508 ± 0.059,1.55 ± 0.21,1.21 ± 0.22,0.74 ± 0.24,1.019 ± 0.0077,0.993 ± 0.039,0.74 ± 0.026,0.583 ± 0.39,0.946 ± 0.2,0.9567 ± 0.0054,
CCCCCCCCCCCCCCCC[N+](C)(C)Cc1ccccc1.[Cl-],0.3954 ± 0.003,0.0157 ± 0.00047,0.183 ± 0.12,0.0334 ± 0.0085,0.27 ± 0.0085,0.115 ± 0.0013,0.0243 ± 0.0088,0.032 ± 0.0013,0.0872 ± 0.0094,0.156 ± 0.061,0.133 ± 0.018,0.176 ± 0.051
CON=C(C(=O)N[C@@H]1C(=O)N2C(C(=O)OCOC(=O)C(C)(C)C)=C(C=Cc3scnc3C)CS[C@H]12)c1csc(N)n1,0.622 ± 0.19,0.322 ± 0.0034,0.899 ± 0.1,0.496 ± 0.7,0.83003 ± 0.00016,0.838 ± 0.01,0.842 ± 0.11,0.335 ± 0.12,0.147 ± 0.21,0.855 ± 0.25,0.945 ± 0.2,0.769 ± 0.15
C=CC1=C(C(=O)O)N2C(=O)[C@@H](NC(=O)/C(=N/O)c3csc(N)n3)[C@H]2SC1,0.0537 ± 0.076,0.371 ± 0.1,0.963 ± 0.1,1.16 ± 0.24,0.769 ± 0.027,1.004 ± 0.0086,0.947 ± 0.08,0.119 ± 0.015,0.599 ± 0.41,0.943 ± 0.22,0.785 ± 0.086,0.917 ± 0.017
